The values below come from PubChem BioAssay (NCI).

Among the test systems are HCT-15 colon; HT29 colon; SNB-75 CNS; SNB-19 CNS; U251 CNS; PC-3 prostate; SK-MEL-5 melanoma; UACC-62 melanoma; LOX IMVI melanoma; SK-MEL-28 melanoma; SK-MEL-2 melanoma; EKVX NSCLC; SN12C renal; UO-31 renal; TK-10 renal; ACHN renal; CAKI-1 renal; A498 renal; CCRF-CEM leukemia; MOLT-4 leukemia.
Assay in all cases: NCI-60 one-dose screen, 48 h (100 = growth as untreated, 0 = no growth, -100 = all killed)
What all share (conditions): 10 µM unless noted

This is part of a sample that, as a whole, favours compounds with a hit. Of some 83,000 tested, about 20% had one in any assay.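 48-hour exposure, single concentration, 96-well plates; percent growth endpoint where 0 means no net growth. Active: below 10.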 Unmarked numbers belong to inactive results. The source made the active and inactive calls.

`C(=N\Nc1nc(N/N=C/c2ccc3c(c2)OCO3)nc(N2CCCCC2)n1)/c1ccc2c(c1)OCO2`: the growth with HCT-15 colon was 33.8%; in the assay with HT29 colon, 38.2%; in the assay with SNB-75 CNS, 113%; in the assay with SNB-19 CNS, 80.3%; in the assay on U251 CNS it was 81.4%; with PC-3 prostate it was 73.6%. Besides, the growth in the assay on SK-MEL-5 melanoma was 96.8%; in the assay on UACC-62 melanoma, 102%; with LOX IMVI melanoma, 47.9%; in the assay with SK-MEL-28 melanoma it was 109%; in the assay with SK-MEL-2 melanoma, 103%; in the assay on EKVX NSCLC, 93.7%. In addition, the growth in the assay on SN12C renal is 79.7%; with UO-31 renal, 74.4%; in the assay with TK-10 renal it was 121%; with ACHN renal it was 94.9%; with CAKI-1 renal, 98.9%; in the assay on A498 renal, 51.7%. In addition, the growth in the assay on CCRF-CEM leukemia is 20.4%; in the assay with MOLT-4 leukemia, 56.3%.

For `CC(=O)OCCCCN1C=C/C(=C\C(=O)n2ccc3ccccc32)c2ccccc21`, the growth with HCT-15 colon is 101%; in the assay with HT29 colon, 113%; in the assay with SNB-75 CNS, 100%; in the assay with SNB-19 CNS, 103%; in the assay with U251 CNS it was 102%; in the assay with PC-3 prostate, 101%. Further, the growth in the assay on SK-MEL-5 melanoma is 100%; in the assay with UACC-62 melanoma, 89.4%; with LOX IMVI melanoma it was 99.9%; with SK-MEL-28 melanoma it was 111%; with SK-MEL-2 melanoma, 113%; in the assay on EKVX NSCLC, 75%. The growth with SN12C renal is 108%; in the assay on UO-31 renal, 71.6%; in the assay on TK-10 renal, 147%; in the assay on ACHN renal, 94.8%; in the assay on CAKI-1 renal it was 79.8%; in the assay on A498 renal it was 121%. Moreover, the figures for the growth with CCRF-CEM leukemia and in the assay with MOLT-4 leukemia were 102% and 98%, respectively.

In the case of `Cc1ccc2c(n1)C(=O)C(Cl)=C(Nc1cccc(C)c1C)C2=O`, the growth in the assay with HCT-15 colon was 9.66% (active); with HT29 colon it was 87.6%; in the assay on SNB-75 CNS, 61.2%; with SNB-19 CNS, 13.3%; in the assay with U251 CNS, -7.55% (active); in the assay on PC-3 prostate, 12.4%. The growth in the assay with SK-MEL-5 melanoma was -66.1% (active); in the assay with UACC-62 melanoma, 0.0061% (active); in the assay on LOX IMVI melanoma, -21.1% (active); in the assay on SK-MEL-28 melanoma, 6.66% (active); in the assay with SK-MEL-2 melanoma, -42% (active); with EKVX NSCLC, 31.2%. The growth with SN12C renal was -73.4% (active); in the assay on UO-31 renal, -22.8% (active); with TK-10 renal, 142%; in the assay on ACHN renal it was -25.5% (active); with CAKI-1 renal, 56.5%; with A498 renal, 64%. In addition, the growth is 2.35% (active) in the assay on CCRF-CEM leukemia and -10.3% (active) with MOLT-4 leukemia.

As for `COc1cccc2c1C=CC1(O2)Oc2cccc(OC)c2C=C1C` (stereo not given), the growth in the assay with HCT-15 colon was 24.9%; in the assay with HT29 colon, 6.27% (active); with SNB-75 CNS, -8.19% (active); in the assay on SNB-19 CNS, 22.8%; in the assay with U251 CNS, 16.8%; in the assay on PC-3 prostate, 31.4%. Also, the growth with SK-MEL-5 melanoma is 24.6%; in the assay with UACC-62 melanoma, 13.1%; in the assay with LOX IMVI melanoma it was 24.5%; in the assay with SK-MEL-28 melanoma it was 58.4%; in the assay on SK-MEL-2 melanoma, 57.7%; with EKVX NSCLC it was 47.7%. For the same compound, the growth was 49% in the assay on SN12C renal; 47% in the assay with UO-31 renal; 103% in the assay with TK-10 renal; 40.4% in the assay with ACHN renal; 29.2% in the assay with CAKI-1 renal; 5.37% (active) in the assay on A498 renal. Besides, the growth was 10.1% in the assay on CCRF-CEM leukemia and 11.7% in the assay on MOLT-4 leukemia.

With `Cc1[nH]c(C(=O)Nc2ccc(C(=O)NCC3CCNCC3)cc2OC(C)C)c(Cl)c1Cl`, the growth with HCT-15 colon is 93.7%; in the assay on HT29 colon it was 40.6%; in the assay on SNB-75 CNS, 44.8%; with SNB-19 CNS, 64.2%; with U251 CNS it was 8.95% (active); with PC-3 prostate, 61.6%. The growth with SK-MEL-5 melanoma is 95.9%; in the assay on UACC-62 melanoma, 98.8%; in the assay with LOX IMVI melanoma it was 9.32% (active); with SK-MEL-28 melanoma, 83.9%; in the assay with SK-MEL-2 melanoma, 97.9%; in the assay on EKVX NSCLC, 82.8%. Besides, the growth was 81.4% in the assay on SN12C renal; 88.6% in the assay with UO-31 renal; 90.2% in the assay with TK-10 renal; 99.9% in the assay on ACHN renal; 76.7% in the assay with CAKI-1 renal; 79.4% in the assay with A498 renal. The values for the growth with CCRF-CEM leukemia and in the assay on MOLT-4 leukemia were 32.6% and 19.6%, respectively.

Regarding `CC1=Cc2ccccc2OC12C=Cc1ccccc1O2` (stereo not given), the growth in the assay on HCT-15 colon was 96.8%; in the assay on HT29 colon, 98.2%; in the assay on SNB-75 CNS it was 81.4%; in the assay with SNB-19 CNS it was 91.1%; in the assay with U251 CNS, 102%; with PC-3 prostate it was 84.9%. The growth with SK-MEL-5 melanoma was 92.4%; with UACC-62 melanoma, 83%; with LOX IMVI melanoma, 90.6%; in the assay with SK-MEL-28 melanoma it was 114%; with SK-MEL-2 melanoma, 115%; with EKVX NSCLC it was 82.2%. Further, the growth is 102% in the assay with SN12C renal; 69% with UO-31 renal; 180% with TK-10 renal; 88.4% with ACHN renal; 78.5% in the assay with CAKI-1 renal; 117% in the assay on A498 renal. Moreover, the figures for the growth in the assay with CCRF-CEM leukemia and in the assay with MOLT-4 leukemia were 105% and 99.9%, respectively.

Turning to `Nn1c(=O)n(-c2cccc(C(F)(F)F)c2)c(=O)c2cc(-c3ccc(F)cc3F)ccc21`, the growth with HCT-15 colon is 10.6%; in the assay with HT29 colon it was 60.8%; in the assay with SNB-75 CNS, -16.5% (active); in the assay on SNB-19 CNS, 9.55% (active); with U251 CNS, 5.07% (active); with PC-3 prostate it was -3.92% (active). The growth with SK-MEL-5 melanoma was -51.6% (active); in the assay with UACC-62 melanoma, 1.73% (active); in the assay with LOX IMVI melanoma, 0.654% (active); in the assay on SK-MEL-28 melanoma it was 28%; in the assay on SK-MEL-2 melanoma it was -21.5% (active); in the assay on EKVX NSCLC it was 3.55% (active). Also, the growth in the assay with SN12C renal was 1.86% (active); in the assay on UO-31 renal it was 5.45% (active); in the assay with TK-10 renal, 7.05% (active); with ACHN renal, 0.86% (active); with CAKI-1 renal it was -12.5% (active); with A498 renal it was -20.6% (active). Besides, the growth in the assay with CCRF-CEM leukemia was 13.3%; in the assay on MOLT-4 leukemia it was 4.48% (active).

As for `O=C(CCl)Nc1ccc(NC(=O)c2cc(Cl)ccc2O)c(Cl)c1`, the growth in the assay with HCT-15 colon is 25.9%; in the assay with HT29 colon it was 64.6%; in the assay on SNB-75 CNS it was 77.1%; with SNB-19 CNS it was 80%; in the assay on U251 CNS, 42.8%; with PC-3 prostate, 87.1%. Also, the growth is 57.8% in the assay with SK-MEL-5 melanoma; 56.4% with UACC-62 melanoma; -88.1% (active) in the assay on LOX IMVI melanoma; 88.5% in the assay with SK-MEL-28 melanoma; 92% in the assay with SK-MEL-2 melanoma; 95.9% with EKVX NSCLC. Besides, the growth was 68.4% with SN12C renal; 54.7% in the assay with UO-31 renal; 129% with TK-10 renal; 85.8% in the assay with ACHN renal; 59.2% in the assay on CAKI-1 renal; 100% with A498 renal. Moreover, the growth was 9.8% (active) in the assay on CCRF-CEM leukemia and 25.7% in the assay on MOLT-4 leukemia.
